Laboratory results published in PubChem BioAssay AID488837 (National Center for Advancing Translational Sciences (NCATS), 2010).
About 20 (0.006%) of roughly 330,000 compounds were called active. Roughly 1% stayed inconclusive and do not appear here. This excerpt belongs to a sample that is enriched for actives. A number with no mark means an inactive call. Calls follow the shape of the dose curve; as a rule, active = well fitted inhibition curve with a large enough effect; inconclusive = small, poorly fitted or top-dose-only effect, or effect the other way; inactive = flat fitted curve, though single readings scatter.

Biological target: Protein phosphatase EYA2 (Homo sapiens) (UniProt O00167)
Experiment: qHTS Assay for Inhibitors of the Phosphatase Activity of Eya2
Settings: recombinant Eya2, OMFP fluorescence dephosphorylation (OMFP is methylfluorescein phosphate); series mostly up to 76.9 µM; activity, negative = inhibition: at the top concentration
Text: The Eya family of proteins are essential co-activators of the Six1 transcription factor. Six1 is a developmental gene that is abnormally re-expressed in a large percentage of breast cancers. This over-expression plays a causal role in the initiation and metastatic development of breast cancers. The Eya family of proteins was also found to contain a unique HAD phosphatase domain with protein tyrosine phosphatase activity which can potentially play a role in Six1-mediated breast tumorigenesis. […] We have developed and optimized a 1536 well fluorescence-based HTS assay targeting the phosphatase activity of Eya2. Inhibitors found against Eya2 could serve as potential therapeutic tools to inhibit Six1-mediated breast tumorigenesis and to increase the efficiency of radiation and certain chemo therapy. These inhibitors could also be used as chemical probes to study the function of Eya2's phosphatase activity and its role in Six1-mediated breast tumorigenesis.
The Eya2 enzyme was kindly provided by the laboratory of Dr. Rui Zhao. The 3-O-methyl-fluorescein phosphate (OMFP) substrate and all buffer reagents were purchased from Sigma Aldrich. qHTS Assay Setup: 1. Buffer- 50 mM HEPES pH 7.5, 50 mM NaCl, 5 uM MgCl2, 0.05% BSA, 1 mM DTT. 2. OMFP Stock- 10 mM solution prepared in 100% DMSO and stored in single use aliquots at -20C. Assay Procedure- 1. Dispense 1.5 ul per well of Eya2 at 0.2 uM in black medium binding 1536 well Greiner plate 2. Transfer 23 nl of compound and control compound (EGTA) to plate 3. Incubate at ambient for 10 minutes 4. Dispense 1.5 ul per well of OMFP at 50 uM 5. Incubate at ambient for 10 minutes 6. Read on ViewLux using Excitation = 485 nm, Emission = 525 nm
% is scaled to controls: 0 for no effect and ±100 for the full control effect.

Sequence of Protein phosphatase EYA2 (Homo sapiens) (O00167 whole entry, looked up): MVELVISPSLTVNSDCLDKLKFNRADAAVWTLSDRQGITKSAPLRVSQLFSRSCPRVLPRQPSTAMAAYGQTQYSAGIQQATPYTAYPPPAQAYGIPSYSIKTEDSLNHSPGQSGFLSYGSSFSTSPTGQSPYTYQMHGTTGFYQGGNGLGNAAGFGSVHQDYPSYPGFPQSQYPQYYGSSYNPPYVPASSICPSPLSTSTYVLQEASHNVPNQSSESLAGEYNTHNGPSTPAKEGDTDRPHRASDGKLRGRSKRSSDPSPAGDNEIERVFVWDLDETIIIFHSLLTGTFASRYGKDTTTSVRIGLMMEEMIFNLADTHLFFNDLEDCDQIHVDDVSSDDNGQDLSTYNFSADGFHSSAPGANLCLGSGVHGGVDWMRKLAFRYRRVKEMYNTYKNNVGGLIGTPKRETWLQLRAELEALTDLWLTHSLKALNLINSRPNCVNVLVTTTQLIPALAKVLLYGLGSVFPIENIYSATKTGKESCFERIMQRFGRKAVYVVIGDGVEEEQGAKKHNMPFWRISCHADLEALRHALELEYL

Structure (SMILES)	activity, negative = inhibition [%]
COc1ccc(S(=O)(=O)N2CCCC(C(=O)NCCCn3ccnc3)C2)cc1OC (configuration not stated)	10
Cc1ccc(S(=O)(=O)N(C)C)cc1NC(=O)c1ccccc1Br	16.7
CCc1cc(C(=O)OC)c(NC(=O)CC2Sc3ccc(C(F)(F)F)cc3NC2=O)s1 (configuration not stated)	17.3
CCOc1ncccc1C(=O)NNC(=O)c1cccc(S(=O)(=O)Nc2ccccc2OC)c1	16.1
CCCCc1ccc(NC(=S)N2CCCC(CO)C2)cc1 (configuration not stated)	3.85
COc1ccc(C2OC(=O)CC2C(=O)NC(C)C)cc1 (configuration not stated)	-10.7
O=C(CCC(=O)OCc1cccc(C(=O)Oc2ccccc2)c1)Nc1cccc2ccccc12	-8.93
CCCc1nc(SCC(=O)Nc2ccccc2OC)c2c(=O)n(C)c(=O)n(C)c2n1	12.4
CCNc1nc(Oc2ccc(C(=O)OC)cc2)nc(N2CCOCC2)n1	11
CCOc1ccc(Br)cc1S(=O)(=O)Nc1ccc(S(=O)(=O)Nc2cc(C)on2)cc1	-19.4
C[C@@H](CN1CCC[C@H]1CN1C(N)=NC[C@@H]1Cc1ccccc1)N1C[C@@H](Cc2ccccc2)N(CCCC2CCCC2)C1=N	-6.56
COc1ccc(-c2nc(CS(=O)(=O)CC(=O)NCc3cccc(Br)c3)c(C)o2)cc1	17.1
Cc1ccc(CNC(=O)CCS(=O)(=O)c2ccc3c(c2)CC(C)N3C(=O)C2CC2)o1 (configuration not stated)	1.79
CC1(C)CC(O)C(CCC(O)c2ccccc2)C(C)(C)N1 (configuration not stated)	5.53
NS(=O)(=O)c1ccc(CCNS(=O)(=O)c2cccc3cccnc23)cc1	8.75
Cc1ccc(NS(=O)(=O)c2ccc3c(c2)NC(=O)CO3)cc1	8.25
Nc1ccc(Nc2cc(O)c3ncccc3c2)cc1	-10.3
CN(c1ccc(OCC(=O)OCC(=O)Nc2cccc([N+](=O)[O-])c2)cc1)S(=O)(=O)c1ccc(F)cc1	-16
COc1ccc(NC(=O)C/C(C)=N/NC(=O)c2cnccn2)cc1Cl	3.03
CCN(CC)C(=O)Oc1ccc(Br)cc1C(=O)Nc1ccc(F)c(Cl)c1	6.75
O=C(O)c1cc(S(=O)(=O)Nc2ccc3cn[nH]c3c2)ccc1Br	-15.2

Structure (SMILES)	activity, negative = inhibition [%]
Cc1ccc2nc(NC(=O)CSc3nc(=O)n(CCCN(C)C)c4c3CCC4)sc2c1	3.73
O=C(NCc1ccco1)C1CCCN1S(=O)(=O)c1ccccc1C(F)(F)F (configuration not stated)	5.37
CC(C)c1nnc(NC(=O)C2CC(=O)N(CCc3ccc(F)cc3)C2)s1 (configuration not stated)	1.05
CC(C)CN(C(=O)CN1CCN(S(=O)(=O)c2ccccc2)CC1)c1c(N)n(CC(C)C)c(=O)[nH]c1=O	2.96
O=C(CN(C(=O)c1csnn1)c1cccc(F)c1)NCc1ccc(F)cc1	-3.74
Cc1ccc(S(=O)(=O)N(CC(=O)N/N=C/c2ccc(F)cc2)c2cccc3cccnc23)cc1	12.1
CN(CC(=O)Nc1c(Cl)cccc1Cl)C(=O)CC1OC(=O)c2ccccc21 (configuration not stated)	3.23
COC(=O)[C@H](Cc1ccccc1)NC(=O)[C@@H]1C[C@H]1[C@@H](NC(=O)OCc1ccccc1)c1ccccc1	-3.24
CN(C)S(=O)(=O)c1ccc(C(=O)NCCN=C2NS(=O)(=O)c3ccccc32)cc1	-23.4
CC(C)C(NC(=O)c1c(F)cccc1F)C(=O)NNC(=O)c1ccccc1 (configuration not stated)	-29.1
CC1CC(C)CN(CCCNC(=O)Cn2ncc3c([nH]c4ccccc43)c2=O)C1 (configuration not stated)	9.07
Cc1cc(C)nc(SC2CCCCC2NS(=O)(=O)c2ccc(Cl)cc2)n1 (configuration not stated)	-8.85
O=C(O)c1cscn1	17.9
O=C(CN1CCN(S(=O)(=O)c2ccc3ccccc3c2)CC1)NC(=O)NC1CCCCC1	-19.3
O=C(NC(Cc1c[nH]c2ccccc12)C(=O)O)/C(=C/c1ccco1)NC(=O)c1ccccc1 (configuration not stated)	12.3
CC(C)=CCN1CCN(Cc2ccc(Oc3ncccn3)cc2)CC1CCO (configuration not stated)	1.39
CCn1cc(CN2CCC(n3nccc3NC(=O)CCCc3ccccc3)CC2)c(C)n1	4.01
CCCCOC(=O)Nc1nccs1	1.29
O=C1COc2ccc(C(=O)COC(=O)C3CC(O)CN3S(=O)(=O)c3ccc(Cl)cc3)cc2N1 (configuration not stated)	5.76
CC1=CCC2C(=O)N(c3cccc(C(=O)NC(C)c4ccccc4)c3)C(=O)C2C1 (configuration not stated)	5.67
O=C(C[C@H]1C/C=C\C[C@@H](NC(=O)OCC2c3ccccc3-c3ccccc32)C(=O)O[C@@H](c2ccccc2)CNC1=O)N[C@H](CO)Cc1ccccc1	-18.4

Structure (SMILES)	activity, negative = inhibition [%]
Cc1ccc(O)c(-c2cc(C(=O)Nc3c(C)n(C)n(-c4ccccc4)c3=O)[nH]n2)c1	-3.31
CCN(CC(=O)NC1CCS(=O)(=O)C1)S(=O)(=O)c1ccccc1 (configuration not stated)	-0.424
COc1ccc(C(=O)N(CCN2CCOCC2)CC(=O)NC2CCCC2)cc1OC	12.7
CCC1(C)CC(=O)NC1=O (configuration not stated)	3.35
COc1ccc(S(=O)(=O)N2CCN(C(=O)N(C)C)C2C)cc1 (configuration not stated)	-3.3
CCN(CC)Cc1c(C(=O)N/N=C/c2cccc(OCc3ccc(F)cc3)c2)nnn1-c1nonc1N	-9.2
COc1ccc(N2CCN(C(=O)CN3C(=O)COc4ccccc43)CC2)cc1	-0.881
CC(=O)NCCC(=O)Nc1cc(S(=O)(=O)N2CCCCC2)ccc1Oc1cccc(C)c1	-5.51
COc1ccc(COC(=O)c2ccc(Cl)c(S(=O)(=O)N3CCOCC3)c2)cc1F	-8.01
CN(Cc1nc2ccc(F)cc2[nH]1)Cc1nc(CC2CC2)no1	0.753
O=C(NCc1ccccc1Cl)C(=O)NCC1CCCN1S(=O)(=O)c1cccs1 (configuration not stated)	1.47
CCOc1cc(/C=N/Nc2cc(C)nc3ccc(C)cc23)ccc1O	-6.47
CCOc1ccc(C(=O)CCC(=O)Nc2ccncc2)cc1	16.6
O=C(Nc1cc(S(=O)(=O)N2CCOCC2)ccc1OCC(F)(F)F)c1ccc(N2CCCC2=O)cc1	-23.5
COc1ccc(C(=O)CCc2ccccc2O)c(OC)c1	-1.09
CCOC(=O)c1ccc2c(c1)nc(SCC(=O)NC(C)C)n2CC	-9.46
COc1ccc(C(C(=O)NC2CCCC2)N(CCCO)C(=O)Cn2nnc(-c3ccc(C)o3)n2)cc1 (configuration not stated)	-6.59
COc1cccc2cc(-c3cc(=O)oc4cc(C)c(O)cc34)oc12	12.5
NC(=O)Cn1nc([N+](=O)[O-])nc1Oc1ccc(Br)cc1	-14.5
Cc1csc(=O)n1CC(=O)OCC(=O)N(CC(C)C)c1c(N)n(Cc2ccccc2)c(=O)[nH]c1=O	-0.534
